About 83,000 compounds went through this panel and 20% of them were active in at least one assay; those are over-represented in the sample as a whole.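 Compound tested at a single concentration for 48 hours in 96-well plates; a percent growth value below 10 was scored as active.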 Values without a mark were called inactive. Activity calls are given as the source filed them.
Each molecule was assayed on NCI-H322M lung (assay: NCI-60 one-dose screen, 48 h (100 = growth as untreated, 0 = no growth, -100 = all killed)). Details: 10 µM unless noted.
Molecule O=C(COc1cccc(/C=C2\COc3ccc(Cl)cc3C2=O)c1)c1ccc(Cl)cc1 has a growth of 98.2%.
In the case of Cc1cc(Nc2ccc(C)c(Cl)c2)n2nc(C(F)(F)F)nc2n1, the growth is reported as 93.3%.
For CN(C)c1ccc(NC(=O)c2ccc(/C=C/C(=O)c3ncc[nH]3)cc2)cc1, the growth was 76.1%.
Work on O=[N+]([O-])c1ccccc1/C=N\NC(=S)N/N=C/c1ccccc1[N+](=O)[O-] yielded a growth of 63.7%.
For O=C(Oc1cccnc1)c1ccsc1Nc1ccnc(C(F)(F)F)c1, the growth was 104%.
In the case of OC(c1cc2cc(Cl)c(Cl)cc2c2cc(C(F)(F)F)ccc12)C1CCCCN1 (stereo unspecified), the growth is reported as -8.7% (active).
In the case of COc1ccc(-c2cc(-c3ccc(Nc4ccnc5cc(Cl)ccc45)cc3)nc(N3CCOCC3)n2)cc1, the growth is reported as 87%.
Molecule C=C1C(=O)O[C@H]2[C@H]1CC/C(COC(=O)NCCc1ccc(OC)c(OC)c1)=C\CC[C@@]1(C)O[C@@H]21 has a growth of 88%.
In the case of O=[N+]([O-])c1ccc2c(c1)Cc1cc(F)ccc1-2, the growth is reported as 95.6%.
With CN1CCN(c2nc(NCCCNc3ccnc4cc(Cl)ccc34)c3ccccc3n2)CC1 the growth was 64.3%.
Clc1ccc2c(NCCCCNc3nc(N4CCCCC4)nc4ccccc34)ccnc2c1 was tested, and the growth was 6.86% (active).
Work on NC(=NC1C2CC3CC(C2)CC1C3)Nc1ccc(I)cc1 (stereo unspecified) yielded a growth of 15.7%.
In the case of CCOc1nc(-c2ccccc2)cc2c(O)c(C(=O)O)[nH]c(=O)c12, the growth is reported as 147%.
Molecule COc1ccc(Nc2cc(C)nc(N3CCN(c4ccnc5cc(Cl)ccc45)CC3)n2)cc1 has a growth of 26.9%.
With Cc1cc(N2CCN(c3ccnc4cc(Cl)ccc34)CC2)nc(N2CCOCC2)n1 the growth was 95.3%.
Molecule N#Cc1c(N)n(CCNC(=O)c2ccccc2)c2nc3ccccc3nc12 has a growth of 121%.
Molecule COc1ccc(CN2c3ccccc3Sc3ccccc32)c(C(F)(F)F)c1 has a growth of 49.1%.
CCc1c(Nc2ccccc2C)nc(N)[nH]c1=O was tested, and the growth was 103%.
CC(=O)c1cc2c(N)c(C(=O)Nc3ccccc3)sc2nc1C gave a growth of 50.8%.
Molecule CCCCC/C(C=C(C#N)C#N)=C/c1ccccc1 has a growth of 102%.
OCCNc1nccc(N2CCN(c3ccnc4cc(Cl)ccc34)CC2)n1 was tested, and the growth was 84.2%.
Cc1cc(N2CCSCC2)nc(NC2CCCC(Nc3ccnc4cc(Cl)ccc34)C2)n1 (stereo unspecified) was tested, and the growth was -28.8% (active).
For COc1ccc(Nc2c3c4c(cccc4[nH]c2=O)C(=O)c2ccccc2-3)cc1, the growth was 24.9%.
In the case of O=C1/C(=C/c2ccccc2O)N=C2SCCCN12, the growth is reported as 97.5%.
For COc1cc2c(cc1O)CC[C@@H]1[C@@H]2CC[C@]2(C)[C@@H](OCCCN(C)C)CC[C@@H]12, the growth was -22.3% (active).
In the case of O=C(Cn1cccc(Nc2ccccc2)c1=O)Nc1ccccc1, the growth is reported as 114%.
For Cc1cc(N2CCN(c3ccnc4cc(Cl)ccc34)CC2)nc(NC2CCCCC2)n1, the growth was 58.5%.
In the case of CSc1ccc(SC2c3ccc(C)cc3Oc3nc(N)c(C#N)c(N)c32)cc1 (stereo unspecified), the growth is reported as -20.9% (active).
O=c1ccccc(-c2ccc(-c3ccco3)cc2)c1O gave a growth of 21.6%.
Work on O=C(COc1ccc(/C=C2\CSc3ccccc3C2=O)cc1)Nc1nccs1 yielded a growth of 87.9%.
Molecule CN(C)CCCNc1c2ccccc2nc2ccccc12 has a growth of 110%.
Work on O=C(Cc1ccc(/C=C/C(=O)c2ncc[nH]2)cc1)Nc1ccccc1 yielded a growth of 67.4%.
CC/C=C\C/C=C\C[C@H]1C/C=C2/C(=O)C=C[C@@H]2C/C=C\CCC(=O)O1 gave a growth of 45.3%.
For COc1cccc(-c2nc(SCC(=O)Nc3ccc(C(=O)/C=C/c4ccc(OC)c(OC)c4)cc3)[nH]c(=O)c2C#N)c1, the growth was 76.3%.
In the case of Cc1cc(N2CCN(C)CC2)nc(NC2CCCC(Nc3ccnc4cc(Cl)ccc34)C2)n1 (stereo unspecified), the growth is reported as -6.32% (active).
Work on Clc1ccc2nc3nc4ccc[nH]c4cc3c2c1 yielded a growth of 65.1%.
Molecule COc1ccc2c(c1)C(=O)/C(=C/c1ccccn1)CC2 has a growth of 99.3%.
For COc1ccc(C2Nc3c(c(C(C)(C)C)nn3-c3ccccc3)C(=O)CS2)cc1 (stereo unspecified), the growth was 104%.

The molecules below were run on HOP-62 NSCLC in the same assay as above. Details: 10 µM unless noted.
O=C(COc1cccc(/C=C2\COc3ccc(Cl)cc3C2=O)c1)c1ccc(Cl)cc1 was tested, and the growth was 73.7%.
With Cc1cc(Nc2ccc(C)c(Cl)c2)n2nc(C(F)(F)F)nc2n1 the growth was -17.2% (active).
In the case of CN(C)c1ccc(NC(=O)c2ccc(/C=C/C(=O)c3ncc[nH]3)cc2)cc1, the growth is reported as 54.7%.
O=[N+]([O-])c1ccccc1/C=N\NC(=S)N/N=C/c1ccccc1[N+](=O)[O-] was tested, and the growth was 56.5%.
For O=C(Oc1cccnc1)c1ccsc1Nc1ccnc(C(F)(F)F)c1, the growth was 96%.
With OC(c1cc2cc(Cl)c(Cl)cc2c2cc(C(F)(F)F)ccc12)C1CCCCN1 (stereo unspecified) the growth was -80.7% (active).
COc1ccc(-c2cc(-c3ccc(Nc4ccnc5cc(Cl)ccc45)cc3)nc(N3CCOCC3)n2)cc1 showed a growth of 81.6%.
C=C1C(=O)O[C@H]2[C@H]1CC/C(COC(=O)NCCc1ccc(OC)c(OC)c1)=C\CC[C@@]1(C)O[C@@H]21 showed a growth of 92.7%.
O=[N+]([O-])c1ccc2c(c1)Cc1cc(F)ccc1-2 was tested, and the growth was 106%.
In the case of CN1CCN(c2nc(NCCCNc3ccnc4cc(Cl)ccc34)c3ccccc3n2)CC1, the growth is reported as 49%.
With Clc1ccc2c(NCCCCNc3nc(N4CCCCC4)nc4ccccc34)ccnc2c1 the growth was -11.1% (active).
Molecule NC(=NC1C2CC3CC(C2)CC1C3)Nc1ccc(I)cc1 (stereo unspecified) has a growth of 12.9%.
Molecule CCOc1nc(-c2ccccc2)cc2c(O)c(C(=O)O)[nH]c(=O)c12 has a growth of 98.2%.
COc1ccc(Nc2cc(C)nc(N3CCN(c4ccnc5cc(Cl)ccc45)CC3)n2)cc1 gave a growth of 36.7%.
Work on Cc1cc(N2CCN(c3ccnc4cc(Cl)ccc34)CC2)nc(N2CCOCC2)n1 yielded a growth of 91.9%.
N#Cc1c(N)n(CCNC(=O)c2ccccc2)c2nc3ccccc3nc12 showed a growth of 111%.
For COc1ccc(CN2c3ccccc3Sc3ccccc32)c(C(F)(F)F)c1, the growth was 41%.
CCc1c(Nc2ccccc2C)nc(N)[nH]c1=O was tested, and the growth was 100%.
CC(=O)c1cc2c(N)c(C(=O)Nc3ccccc3)sc2nc1C showed a growth of 75.1%.
Molecule CCCCC/C(C=C(C#N)C#N)=C/c1ccccc1 has a growth of 106%.
Work on OCCNc1nccc(N2CCN(c3ccnc4cc(Cl)ccc34)CC2)n1 yielded a growth of 56.3%.
In the case of Cc1cc(N2CCSCC2)nc(NC2CCCC(Nc3ccnc4cc(Cl)ccc34)C2)n1 (stereo unspecified), the growth is reported as -46.2% (active).
COc1ccc(Nc2c3c4c(cccc4[nH]c2=O)C(=O)c2ccccc2-3)cc1 was tested, and the growth was 28%.
Molecule O=C1/C(=C/c2ccccc2O)N=C2SCCCN12 has a growth of 88.4%.
With COc1cc2c(cc1O)CC[C@@H]1[C@@H]2CC[C@]2(C)[C@@H](OCCCN(C)C)CC[C@@H]12 the growth was -57.8% (active).
In the case of O=C(Cn1cccc(Nc2ccccc2)c1=O)Nc1ccccc1, the growth is reported as 105%.
Cc1cc(N2CCN(c3ccnc4cc(Cl)ccc34)CC2)nc(NC2CCCCC2)n1 gave a growth of 29.6%.
With CSc1ccc(SC2c3ccc(C)cc3Oc3nc(N)c(C#N)c(N)c32)cc1 (stereo unspecified) the growth was -27.8% (active).
O=c1ccccc(-c2ccc(-c3ccco3)cc2)c1O was tested, and the growth was 6.97% (active).
O=C(COc1ccc(/C=C2\CSc3ccccc3C2=O)cc1)Nc1nccs1 showed a growth of 94.5%.
In the case of CN(C)CCCNc1c2ccccc2nc2ccccc12, the growth is reported as 88.1%.
Molecule O=C(Cc1ccc(/C=C/C(=O)c2ncc[nH]2)cc1)Nc1ccccc1 has a growth of 49.9%.
CC/C=C\C/C=C\C[C@H]1C/C=C2/C(=O)C=C[C@@H]2C/C=C\CCC(=O)O1 was tested, and the growth was -1.49% (active).
COc1cccc(-c2nc(SCC(=O)Nc3ccc(C(=O)/C=C/c4ccc(OC)c(OC)c4)cc3)[nH]c(=O)c2C#N)c1 gave a growth of 94.1%.
For Cc1cc(N2CCN(C)CC2)nc(NC2CCCC(Nc3ccnc4cc(Cl)ccc34)C2)n1 (stereo unspecified), the growth was -31.2% (active).
Clc1ccc2nc3nc4ccc[nH]c4cc3c2c1 was tested, and the growth was 89.7%.
COc1ccc2c(c1)C(=O)/C(=C/c1ccccn1)CC2 showed a growth of 105%.
For COc1ccc(C2Nc3c(c(C(C)(C)C)nn3-c3ccccc3)C(=O)CS2)cc1 (stereo unspecified), the growth was 106%.
